Assay results as given in paper PMC12820563, “FoxP3 forms a head-to-head dimer in vivo and stabilizes its multimerization on adjacent microsatellites”.
In all, about 16,000 sequences were measured (“rpm ratio (pull-down/input)”: median about 0.5, highest 2% from about 5.5 on). The sample as a whole holds a higher share of the highest values than the screen did.

Biological target: T1, MBP-FoxP3dN (Mus musculus, UniProt Q99JB6 188-423)
T1 sequence: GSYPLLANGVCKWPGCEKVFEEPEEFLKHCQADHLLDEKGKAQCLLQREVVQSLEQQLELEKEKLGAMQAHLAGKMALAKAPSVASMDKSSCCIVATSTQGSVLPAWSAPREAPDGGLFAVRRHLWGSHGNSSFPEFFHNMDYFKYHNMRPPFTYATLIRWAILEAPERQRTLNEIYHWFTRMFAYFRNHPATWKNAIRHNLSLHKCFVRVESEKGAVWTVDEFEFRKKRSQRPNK
Assay: PD-seq (MBP pull-down with sequencing); 20 mM Tris-HCl pH 7.5, 100 mM NaCl, 1.5 mM MgCl2, 0.4 uM protein, 0.1 uM dsDNA library, 30 min, room temperature, amylose pull-down; high values mean tight binding
Conditions: protein: recombinant; tags: His6-MBP; chain copies: 2; dsDNA, one strand shown
Procedure, shortened: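 E. coli-expressed mouse FoxP3 or FoxP1 fragment, N-terminus removed and tagged with His6-MBP, was used at 0.4 µM against 0.1 µM of a Klenow-filled degenerate double-stranded DNA library. After 30 min at room temperature in Tris pH 7.5 buffer with NaCl and MgCl2, complexes were pulled down on amylose resin and washed three times. Binding is pull-down over input reads-per-million enrichment from pooled replicates of the proteinase K-released, PCR-barcoded, Illumina-sequenced DNA.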

Sequence	binding signal
GATGATTGTTCTCCCAGCTGATGAATTGTGTGCATCGAGTAAACAAATTTTCCTAATCTTTCTGTTCAAGCGCCATCTAC	2.8 RPM ratio (pull-down/input)
GATGATTGTTCTCCCAGCTGATGAATTATGCAATTCGAGTAAACAAATTTTCCTAATCTTTCTGTTCAAGCGCCATCTAC	5.58 RPM ratio (pull-down/input)
GATGATTGTTCTCCCAGCTGATGAATTTGTTGCATCGAGTAAACAAATTTTCCTAATCTTTCTGTTCAAGCGCCATCTAC	7.07 RPM ratio (pull-down/input)
GATGATTGTTCTCCCAGCTGATGAATTTAAGGCATCGAGTAAACAAATTTTCCTAATCTTTCTGTTCAAGCGCCATCTAC	0.732 RPM ratio (pull-down/input)
GATGATTGTTCTCCCAGCTGATGAATTATGCAGCTCGAGTAAACAAATTTTCCTAATCTTTCTGTTCAAGCGCCATCTAC	3.11 RPM ratio (pull-down/input)
GATGATTGTTCTCCCAGCTGATGAATTGCGCGTGTCGAGTAAACAAATTTTCCTAATCTTTCTGTTCAAGCGCCATCTAC	4.88 RPM ratio (pull-down/input)
GATGATTGTTCTCCCAGCTGATGAATTTATTATTTCGAGTAAACAAATTTTCCTAATCTTTCTGTTCAAGCGCCATCTAC	5.57 RPM ratio (pull-down/input)
GATGATTGTTCTCCCAGCTGATGAATTACTCCAGTCGAGTAAACAAATTTTCCTAATCTTTCTGTTCAAGCGCCATCTAC	0.213 RPM ratio (pull-down/input)
GATGATTGTTCTCCCAGCTGATGAATTTTGTGCATCGAGTAAACAAATTTTCCTAATCTTTCTGTTCAAGCGCCATCTAC	2.27 RPM ratio (pull-down/input)
GATGATTGTTCTCCCAGCTGATGAATTGTTGTTCTCGAGTAAACAAATTTTCCTAATCTTTCTGTTCAAGCGCCATCTAC	7.17 RPM ratio (pull-down/input)
GATGATTGTTCTCCCAGCTGATGAATTCTGCCATTCGAGTAAACAAATTTTCCTAATCTTTCTGTTCAAGCGCCATCTAC	4.97 RPM ratio (pull-down/input)
GATGATTGTTCTCCCAGCTGATGAATTCACGTGTTCGAGTAAACAAATTTTCCTAATCTTTCTGTTCAAGCGCCATCTAC	0.58 RPM ratio (pull-down/input)
GATGATTGTTCTCCCAGCTGATGAATTGGCATTTTCGAGTAAACAAATTTTCCTAATCTTTCTGTTCAAGCGCCATCTAC	3.38 RPM ratio (pull-down/input)
GATGATTGTTCTCCCAGCTGATGAATTCCGCAGATCGAGTAAACAAATTTTCCTAATCTTTCTGTTCAAGCGCCATCTAC	0.352 RPM ratio (pull-down/input)
GATGATTGTTCTCCCAGCTGATGAATTTCTGTTATCGAGTAAACAAATTTTCCTAATCTTTCTGTTCAAGCGCCATCTAC	1.07 RPM ratio (pull-down/input)
GATGATTGTTCTCCCAGCTGATGAATTTAGCGGATCGAGTAAACAAATTTTCCTAATCTTTCTGTTCAAGCGCCATCTAC	0.292 RPM ratio (pull-down/input)

Sequence	binding signal
GATGATTGTTCTCCCAGCTGATGAATTAAACCTTTCGAGTAAACAAATTTTCCTAATCTTTCTGTTCAAGCGCCATCTAC	0.318 RPM ratio (pull-down/input)
GATGATTGTTCTCCCAGCTGATGAATTGGATTTATCGAGTAAACAAATTTTCCTAATCTTTCTGTTCAAGCGCCATCTAC	1.47 RPM ratio (pull-down/input)
GATGATTGTTCTCCCAGCTGATGAATTCCGAACTTCGAGTAAACAAATTTTCCTAATCTTTCTGTTCAAGCGCCATCTAC	0.253 RPM ratio (pull-down/input)
GATGATTGTTCTCCCAGCTGATGAATTTTTGTGGTCGAGTAAACAAATTTTCCTAATCTTTCTGTTCAAGCGCCATCTAC	0.472 RPM ratio (pull-down/input)
GATGATTGTTCTCCCAGCTGATGAATTTTACGCCTCGAGTAAACAAATTTTCCTAATCTTTCTGTTCAAGCGCCATCTAC	0.506 RPM ratio (pull-down/input)
GATGATTGTTCTCCCAGCTGATGAATTGTTGACATCGAGTAAACAAATTTTCCTAATCTTTCTGTTCAAGCGCCATCTAC	5.72 RPM ratio (pull-down/input)
GATGATTGTTCTCCCAGCTGATGAATTTTATGTCTCGAGTAAACAAATTTTCCTAATCTTTCTGTTCAAGCGCCATCTAC	1.12 RPM ratio (pull-down/input)
GATGATTGTTCTCCCAGCTGATGAATTTGGCATTTCGAGTAAACAAATTTTCCTAATCTTTCTGTTCAAGCGCCATCTAC	6.16 RPM ratio (pull-down/input)
GATGATTGTTCTCCCAGCTGATGAATTGTTCCTGTCGAGTAAACAAATTTTCCTAATCTTTCTGTTCAAGCGCCATCTAC	0.351 RPM ratio (pull-down/input)
GATGATTGTTCTCCCAGCTGATGAATTTGTGCATTCGAGTAAACAAATTTTCCTAATCTTTCTGTTCAAGCGCCATCTAC	7.63 RPM ratio (pull-down/input)
GATGATTGTTCTCCCAGCTGATGAATTTCTGCTGTCGAGTAAACAAATTTTCCTAATCTTTCTGTTCAAGCGCCATCTAC	0.378 RPM ratio (pull-down/input)
GATGATTGTTCTCCCAGCTGATGAATTGCTCCAATCGAGTAAACAAATTTTCCTAATCTTTCTGTTCAAGCGCCATCTAC	0.467 RPM ratio (pull-down/input)
GATGATTGTTCTCCCAGCTGATGAATTAACACCTTCGAGTAAACAAATTTTCCTAATCTTTCTGTTCAAGCGCCATCTAC	0.408 RPM ratio (pull-down/input)
GATGATTGTTCTCCCAGCTGATGAATTTGCGTGTTCGAGTAAACAAATTTTCCTAATCTTTCTGTTCAAGCGCCATCTAC	3.79 RPM ratio (pull-down/input)
GATGATTGTTCTCCCAGCTGATGAATTGGGGGAGTCGAGTAAACAAATTTTCCTAATCTTTCTGTTCAAGCGCCATCTAC	0.355 RPM ratio (pull-down/input)
GATGATTGTTCTCCCAGCTGATGAATTGGAAGCCTCGAGTAAACAAATTTTCCTAATCTTTCTGTTCAAGCGCCATCTAC	0.359 RPM ratio (pull-down/input)
